Only some compounds are listed: those with a hit (about 7.9% of all), similar ones and a draw of the others.
HCV inhibitor: blocks hepatitis C virus. Huh7.5.1 HCVcc-Cre infection, luciferase reporter, 44 h. Potency, µM (series often up to 41.8 µM), inactives show at the top dose activity change, negative = inhibition, usual class: inhibitors. 340,000 tested, 3.4% active. AID 651820; active means well fitted inhibition curve with a large enough effect; inconclusive means small, poorly fitted or top-dose-only effect, or another doubt; inactive means no such curve, though single readings can be large or run the other way; further: potency means the concentration at half of the fitted maximal effect
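Reporter virus HCVcc-Cre (~0.5 moi) infects cells exposed to compound; seeding density 1,000 cells/well with 4 h settling beforehand. Luminescence, 15 sec read, taken 44 h post-infection following a 15 min RT substrate incubation.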
Lassa entry inh: Lassa virus entry inhibition; Lassa virus pseudotype entry inhibition, cell reporter; Potency, µM (series often up to 37.9 µM), inactives show at the highest dose activity change, negative = inhibition, usual class: inhibitors; 300,000 tested, 1.2% active; AID 540256; calls by dose curve; tested in HEK293 cells; further: potency means the concentration at half of the fitted maximal effect; nearly all actives have a fitted effect of over 50% in size
MARV entry inh: Marburg virus entry inhibition. AID 540276. 300,000 tested, 1.8% active. Marburg virus pseudotyped entry inhibition, cell reporter. Potency, µM (titrated, usually from 37.8 µM), for inactives: at the top dose activity change, negative = inhibition, actives largely listed as inhibitors; calls by dose curve; tested in HEK293 cells; further: potency means the concentration at half of the fitted maximal effect
FMDV antiviral: antivirals against foot and mouth disease virus. AID 1159524. FMDV antiviral cell-based qHTS. 410,000 tested, 1.2% active. Potency, µM (doses to about 57.9 µM), for the others: top-dose activity change, negative = inhibition, actives largely listed as inhibitors; calls by dose curve; tested in HEK293T cells; further: read-out not given here; potency means the concentration at half of the fitted maximal effect; nearly all actives have a fitted effect of over 45% in size
HCMV inh: human cytomegalovirus inhibition; HFF cells, HCMV-luciferase reporter, 72 h; hits give low values; activity change, negative = inhibition, % at 57.5 µM; 410,000 tested, 4.5% active; in the data active means activity change below about -60%; inconclusive means no clear call, values can overlap the other calls; inactive means above about -39%
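Luciferase read-out from HCMV-luciferase-infected HFFs (MOI 1 PFU/cell) 72 h post infection at 37C; compounds added after 16 h cell attachment; activity normalized between buffer-only basal and Salinomycin (10uM) inhibitor controls.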
* marks the source's active call; other numbers are inactive results; ? = inconclusive; . = no result shown; ! = repeats disagree; [ ] = dose if it differs, or a comment. On the % scale 0 is the no-effect control and ±100 the full control effect.

SMILES | HCV inhibitor | Lassa entry inh | MARV entry inh | FMDV antiviral | HCMV inh
Cc1cc(C)c(NC(=O)COc2nc3ccccc3nc2C)c(C)c1 | 11µM* | 18% | -12% | -27% | ?
CCOc1ccc(CCNC(=O)CCNC(=O)c2ccccc2Cl)cc1OCC | -23% | -6%[46.1 µM] | -22%[46.1 µM] | 6% | 16
CC[C@@H](C)CN1C(=O)N[C@@H](c2ccccc2)C(C(=O)OC)=C1C | . | . | -20%[14.2 µM] | . | .
C[N+](C)(C)CCOC(=O)CCC(=O)OCC[N+](C)(C)C | -15% | -8% | ? | -15% | -77*!
O=C(NCc1ccccc1)C(=O)Nc1cccc(C(=O)O)c1 | 13% | . | . | 11µM* | 42
Fc1ccc(Nc2nc(SCc3ccccc3F)nc3ccccc23)cc1 | . | 4%[46.1 µM] | . | -27% | -86*
Cc1cc(N2CCN(C(=O)c3ccco3)CC2)n2nc(C)c(-c3ccc(Cl)cc3)c2n1 | . | . | 1% | . | .
CCOc1ccc(N(Cc2cc3cc(OC)ccc3[nH]c2=O)C(=O)C2CCCO2)cc1 (configuration not stated) | 13% | -28% | -1%[46.1 µM] | -26% | 5
CCc1ccc(N2C(=O)c3sc4nnc(-c5ccccc5)c(=O)n4c3C2=O)cc1 | -16% | -1% | 0% | 0% | -77*
O=C(c1ccc(F)cc1)N1CCN2C(=O)c3ccccc3C12c1ccccc1 (configuration not stated) | -4% | ? | 9% | -17% | 34
COc1ccc(N2CCN(C(=O)c3ccc(N(C)S(=O)(=O)c4ccc(OC)cc4)cc3)CC2)cc1 | ? | ? | 0%[46.1 µM] | ? | -63*
CCC(NC(=S)NCc1ccc(F)cc1)c1ccc(C(C)C)cc1 (configuration not stated) | ? | . | . | -21% | -97*
Cn1c2c(c(=O)[nH]c1=O)C(c1ccc(O)cc1)C1=C(N2)c2ccccc2C1=O (configuration not stated) | ? | ? | ? | ? | -99*
CCCCOc1ccc(/C=C/C(=O)OCC(=O)N2CC(=O)Nc3ccccc32)cc1OCC | 7.9µM* | -24% | -8% | 13µM* | 1
CCOc1ccc(N(C)S(=O)(=O)c2ccc(C)c(C(=O)OCC(=O)c3c[nH]c4ccccc34)c2)cc1 | 0% | 7% | 1.4µM* | -12% | ?
N#CCCN(Cc1ccccc1)C(C(=O)NC1CCCCC1)c1cc2ccccc2o1 (configuration not stated) | . | . | . | -25% | -60*
Cc1ccsc1C(=O)NCCc1c[nH]c2ccccc12 | -16% | -7%[46.1 µM] | 4%[46.1 µM] | 20% | 67
Cc1cccc(N2CCN(C(=O)CSc3nc4ccccc4nc3N3CC(C)OC(C)C3)CC2)c1C (configuration not stated) | 6.3µM* | ? | ? | ? | -5
CCOc1ccc(-c2cc3nc(C4CCN(C(=O)OC(C)(C)C)CC4)c(C(=O)Nc4c(C)cccc4C)cn3n2)cc1 | . | -4%[46.1 µM] | 7.1µM* | -6% | -18
CCCCn1c(O)c(N=NC(=O)c2ccccc2NS(=O)(=O)c2cccs2)c2ccccc21 | -6% | ? | 8% | -4% | 19
CC(C)(C)c1ccc(-c2noc(CCC(N)=O)n2)cc1 | 4% | ? | 1.5µM* | -26% | ?
NC(=O)CC(NC(=O)Cc1cccc2ccccc12)c1ccc(NC2CCCCCC2)c([N+](=O)[O-])c1 (configuration not stated) | ? | . | . | -5% | -36
Cc1cccc2cc(CN(Cc3ccc(F)cc3)Cc3nnnn3C3CCCC3)c(=O)[nH]c12 | 0% | ? | -27% | . | -20
Cc1c(C(=O)NC(C)c2ccccn2)oc2c(Cl)cccc12 (configuration not stated) | ? | 4% | 2% | -13% | 36
CCc1cc(C(=O)OC)c(NC(=O)CC2SC(=NC)N(C)C2=O)s1 (configuration not stated) | 16µM* | 13%[46.1 µM] | -10%[46.1 µM] | 5% | 10
SMILES | HCV inhibitor | Lassa entry inh | MARV entry inh | FMDV antiviral | HCMV inh
CN(N)c1nc(-c2ccccc2)nnc1C(F)(F)F | -14% | 14% | -5% | 0% | -105*
Nc1nonc1-n1nnc(C(=O)N/N=C/c2cccc(Cl)c2Cl)c1CN1CCCC1 | ? | 13%[46.1 µM] | -3%[46.1 µM] | -2% | -61*
CCc1ccc(NC(=O)CSc2nc3ccccc3nc2N2CCCCC2)cc1 | -7% | . | . | 20% | -37
O=C(COc1ccccc1)N1c2ccccc2Sc2ccccc21 | ? | 4% | ? | -17% | -39
O=C(Nc1ccc(Oc2ccccc2)cc1)C1CCCN(c2ncccn2)C1 (configuration not stated) | 21% | -10% | 5% | -5% | -72*
Cc1ccc(NS(=O)(=O)c2ccc(Br)s2)nc1 | 3.5µM* | -8% | -1%[46.1 µM] | 36% | ?
CCOC(=O)c1c(NC(=O)COC(=O)c2cccnc2OCC)sc(C(=O)N(CC)CC)c1C | ? | ? | ? | 16µM* | 21
CCNc1nc(NCc2ccccc2)nc(SCC(=O)Nc2ccccc2)n1 | 25µM* | ? | ? | ? | 39
FC(F)(F)c1nnc(-c2ccccc2)nc1N1CCOCC1 | -10% | 4% | 0% | 24% | -1
COc1ccc(C(=O)NCCC2=CCCCC2)cc1 | 6% | ? | 7.3µM* | 13µM* | -4
COc1ccc(/C=N/NC(=O)c2ccccc2OCc2ccccc2)c(OC)c1 | 13µM* | ? | ? | -16% | ?
COCCCNC(=O)CSC1=Nc2ccccc2C2=NC(c3ccccc3)C(=O)N12 (configuration not stated) | 16% | 7% | 3% | 19% | -64*
CCOC(=O)c1c(C)oc2nc(C)nc(N3CCN(c4cc(Cl)ccc4C)CC3)c12 | . | -3%[46.1 µM] | . | ? | 0
O=C(CSc1nc2c(oc3ccccc32)c(=O)n1Cc1ccco1)Nc1ccccc1 | . | . | 11%[46.1 µM] | -24% | -9
COc1cc(/C=C2/CCCC(C(=O)C(F)(F)F)=C2O)ccc1O | 6% | 7% | 5%[46.1 µM] | -10% | -14
COc1ccc(CCNC(=O)CCNC(=O)c2ccccc2Cl)cc1 | 5% | 7% | 24%[46.1 µM] | 1% | ?
Cc1ccc(NS(=O)(=O)c2ccc(C(=O)OCC(=O)NCC3CCCO3)cc2)cc1 (configuration not stated) | 0% | ? | 4% | 11% | -11
O=C(/C=C/NNC(=O)c1ccccc1)c1ccc([N+](=O)[O-])cc1 | 3.5µM* | . | ? | -10% | -98*
COc1ccc(C)cc1NC(=O)CC1COc2ccccc2O1 (configuration not stated) | -8% | -9% | ? | -16% | -61*
COc1ccc(-n2c(Cc3cccn3C)nnc2SCC(=O)N2CCCc3ccccc32)cc1 | . | 22%[14.3 µM] | -4% | 21% | 13
Cc1cc(O)c(C(c2cccc(Cl)c2)N2CCN(c3ccccc3)CC2)c(=O)n1Cc1ccco1 (configuration not stated) | . | ? | . | ? | 14
O=S(=O)(c1ccc2nc(N3CCN(c4ccc(F)cc4)CC3)ccc2c1)N1CCCCC1 | 16% | . | . | ? | -14
COc1ccc2nc(C)cc(SCC(=O)N/N=C/c3c(OC)ccc4ccccc34)c2c1 | 1% | -3% | ? | ? | -3
COc1ccc(CNC(=O)/C=C\c2ccc3[nH]cc(CCN(C)C)c3c2)cc1 | . | . | 35µM* | 17% | .

Compound activity: PubChem BioAssay, National Center for Advancing Translational Sciences (NCATS)
